Assay outcomes (PubChem)
Most compounds without a hit are left out; they make up all but 3.1% or so of the library.
PLK1 PBD inh – PLK1 (human) polo-box domain binding inhibition; Plk1 PBD binding of FITC phosphopeptide, fluorescence polarization; Potency, µM, most hits filed as inhibitors; P53350; 360,000 compounds, 2.8% hits; note: series mostly up to about 57 µM; nearly all actives have a fitted effect of over 65% in size
Target sequence (P53350 whole entry, looked up, the tested form may be a part): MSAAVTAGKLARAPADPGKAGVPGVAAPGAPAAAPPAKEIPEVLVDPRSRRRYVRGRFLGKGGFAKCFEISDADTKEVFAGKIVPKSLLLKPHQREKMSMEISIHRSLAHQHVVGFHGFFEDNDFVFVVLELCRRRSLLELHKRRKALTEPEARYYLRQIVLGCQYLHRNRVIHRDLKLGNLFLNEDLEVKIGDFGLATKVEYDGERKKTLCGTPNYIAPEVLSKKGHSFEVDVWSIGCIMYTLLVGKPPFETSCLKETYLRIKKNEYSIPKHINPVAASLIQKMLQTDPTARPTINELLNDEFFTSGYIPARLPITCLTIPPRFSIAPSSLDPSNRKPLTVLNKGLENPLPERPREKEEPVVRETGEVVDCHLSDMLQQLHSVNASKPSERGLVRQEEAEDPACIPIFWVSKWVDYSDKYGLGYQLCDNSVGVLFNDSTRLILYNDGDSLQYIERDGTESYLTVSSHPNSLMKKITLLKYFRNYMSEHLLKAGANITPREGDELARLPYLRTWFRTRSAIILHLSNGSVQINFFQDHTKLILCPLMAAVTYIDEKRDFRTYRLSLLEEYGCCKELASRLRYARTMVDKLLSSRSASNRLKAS
VDR inhibitor – blocks the human vitamin D receptor. AID 504847. Potency, µM, usual class: inhibitors. VDR-SRC2-3 peptide fluorescence polarization, 2 h. 400,000 compounds, 0.93% hits
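Measured by FP: displacement of SRC2-3 coactivator peptide from VDR by library compounds, following a two-hour ambient incubation.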
GCN5L2 inh – inhibitors of human GCN5L2 histone acetyltransferase; Potency, µM (highest dose often 58.9 µM), hits mostly inhibitors; 390,000 compounds, 0.21% hits; AID 504327; Q92830; GCN5L2 HAT assay, ThioGlo1 CoA-SH fluorescence
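Titration-based screen in which CoA formation is detected via maleimide probe ThioGlo1 (50uM) turning fluorescent on thiol reaction; substrates H3(1-25) 75uM and acetyl-CoA 70uM, GCN5L2 20nM, 20 min incubation at room temperature.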
PI4K2A inh – inhibitors of human PI4K2A | purified PI4K2A, ADP-Glo luminescence, 1 h; active compounds read low | 420,000 compounds, 0.13% hits | activity change, negative = inhibition, % at 76.9 µM | Q9BTU6 | AID 1346378; in the data active = activity change below about -50%; inconclusive = mostly about -30% to -49%
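In this quantitative HTS, ADP production by PI4K2A was quantified luminescently after 1 h at ambient temperature; 100 microM adenosine served as plate-quality control.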
GLS inhibitor – inhibitors of human glutaminase (GLS). GLS enzymatic activity, qHTS titration. AID 624170. Potency, µM (highest dose often 45.5 µM), usual class: inhibitors. 410,000 compounds, 0.21% hits
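Read-out is an Amplex red fluorescence increase coupled through glutamate oxidase and HRP, measured before and after 30 min room-temperature incubation. hKGA is in 45 mM KH2PO4 (pH 8.2) with 0.02% Tween-20; glutamine added as 1mM solution.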
Of the large screens only hits and unclear results are named; the others gave an inactive call; ! = not active in a repeat. Unless noted, calls come from the whole dose curve; as a rule, active = well fitted curve in the direction sought with a large enough effect; inconclusive = small, poorly fitted or top-dose-only effect, or another doubt; inactive = no such curve, though single readings can be large; an effect the other way counts as inactive or inconclusive.

CCN1C[C@@]2(COC)C3[C@@H](OC)C4[C@@H]1C3([C@@H]1C[C@]3(O)[C@H](OC(=O)c5ccccc5)[C@@H]1[C@]4(OC(C)=O)[C@@H](O)[C@@H]3OC)[C@H](OC)C[C@H]2O	none (no result: PLK1 PBD inh, GLS inhibitor)
COP(=S)(OC)SCn1nnc2ccccc2c1=O	PLK1 PBD inh 8.4µM, VDR inhibitor 22µM, GCN5L2 inh 40µM
CCC(C)N1C(=O)/C(=C\c2cc3c4c(c2)CCCN4CCC3)C(=O)NC1=S (centres undefined)	PLK1 PBD inh 0.95µM, VDR inhibitor inconclusive
CC12CCC3C(=CCc4cc(O)ccc43)C1CCC2=O (centres undefined)	none (no result: PLK1 PBD inh, PI4K2A inh, GLS inhibitor)
[Cl][Pt+2][Cl].[NH-]C1CCCCC1[NH-] (centres undefined)	VDR inhibitor 50µM
CC(C)C[C@H]1C(=O)N2CCC[C@H]2[C@]2(O)O[C@](NC(=O)[C@@H]3C=C4c5cccc6[nH]c(Br)c(c56)C[C@H]4N(C)C3)(C(C)C)C(=O)N12	VDR inhibitor 28µM! (no result: PLK1 PBD inh, GLS inhibitor)
CCn1c(O)c(C=NCc2cccs2)c(=O)[nH]c1=O	PLK1 PBD inh 15µM, VDR inhibitor inconclusive
CC1OC(=O)C(C(C)C)NC(=O)C(C(C)C)OC(=O)C(C(C)C)NC(=O)C(C)OC(=O)C(C(C)C)NC(=O)C(C(C)C)OC(=O)C(C(C)C)NC(=O)C(C)OC(=O)C(C(C)C)NC(=O)C(C(C)C)OC(=O)C(C(C)C)NC1=O (centres undefined)	none (no result: PLK1 PBD inh, PI4K2A inh, GLS inhibitor)
Cc1cc(/C=C2\C(=O)NC(=O)N(Cc3ccccc3Cl)C2=O)c(C)n1-c1ccc(C(=O)O)cc1	PLK1 PBD inh 11µM, VDR inhibitor inconclusive
CC[C@]12C=CCN3CC[C@@]4(c5ccc(OC)cc5N(C)[C@H]4[C@@](O)(C(=O)OC)[C@@H]1OC(C)=O)C32 (some centres undefined)	none (no result: PLK1 PBD inh, PI4K2A inh, GLS inhibitor)
CN1C[C@H](C(=O)N[C@]2(C)O[C@@]3(O)[C@@H]4CCCN4C(=O)[C@H](Cc4ccccc4)N3C2=O)C=C2c3cccc4[nH]cc(c34)C[C@H]21	VDR inhibitor 14µM, GCN5L2 inh inconclusive (no result: PLK1 PBD inh, PI4K2A inh)
O=C(O)c1ccc(=O)[nH]c1	none (no result: PLK1 PBD inh, VDR inhibitor, GCN5L2 inh, GLS inhibitor)
C=CCC1(C(C)CC)C(=O)NC(=O)NC1=O (centres undefined)	none (no result: PLK1 PBD inh, VDR inhibitor, GCN5L2 inh, GLS inhibitor)
O=c1[nH]c(=O)n(Cc2ccco2)c(O)c1/C=N/N1CCCCCC1	GLS inhibitor inconclusive
COCCCNC(=O)c1c(NC(=O)c2ccco2)n(Cc2ccccc2)c2nc3ccccc3nc12	PLK1 PBD inh inconclusive, VDR inhibitor 45µM, PI4K2A inh -57
Nc1nnc(Sc2ncccc2[N+](=O)[O-])s1	PLK1 PBD inh 9.5µM
O=C(O)c1ccc[nH]c1=S	PLK1 PBD inh inconclusive, GLS inhibitor inconclusive
CC(C)C[C@H]1C(=O)N2CCC[C@H]2[C@]2(O)O[C@](NC(=O)[C@@H]3C=C4c5cccc6[nH]cc(c56)C[C@H]4N(C)C3)(C(C)C)C(=O)N12	PLK1 PBD inh inconclusive, VDR inhibitor 79µM
Nc1nc(/C(=C/CC(=O)O)C(=O)NC2C(=O)N3C(C(=O)O)=CCSC23)cs1 (centres undefined)	VDR inhibitor 50µM, GLS inhibitor 25µM (no result: PLK1 PBD inh, PI4K2A inh)
CCCCCCCCCCCCCCC[C@@H](O)[C@@H](N)COP(=O)(O)O	none (no result: PLK1 PBD inh, GCN5L2 inh, PI4K2A inh, GLS inhibitor)
O=C(Nc1ccc2nc(-c3cccs3)c(-c3cccs3)nc2c1)N1CCCCC1	none (no result: PLK1 PBD inh, GCN5L2 inh, PI4K2A inh, GLS inhibitor)
O=C1NC(=O)C(=Cc2ccc(OCCOc3ccc([N+](=O)[O-])cc3)cc2)C(=O)N1	PLK1 PBD inh 2.7µM, VDR inhibitor 50µM, GLS inhibitor inconclusive
CSCC[C@H](NC(=O)[C@@H](NC(=O)CNC(=O)[C@H](CC(=O)O)NC(=O)[C@H](CCSC)NC(=O)[C@@H](N)Cc1ccc(O)cc1)[C@@H](C)O)C(=O)N[C@@H](CO)C(=O)N[C@@H](CCC(N)=O)C(=O)N[C@H](C(=O)O)C(C)C	none (no result: PLK1 PBD inh, PI4K2A inh, GLS inhibitor)
CCN1C[C@@]2(COC(=O)c3ccccc3N3C(=O)CC(C)C3=O)CC[C@H](OC)[C@]34C5C[C@@H]6[C@@H](OC)C[C@@](O)(C5[C@H]6OC)[C@@](O)(C13)[C@@H](OC)C24 (some centres undefined)	none (no result: PLK1 PBD inh, PI4K2A inh, GLS inhibitor)
COC(=O)C1=C(c2c(C)noc2C)C[C@@H]2CC[C@H]1N2C(=O)NCCO	PI4K2A inh -53
c1ccc(N2CCC3(CCNCC3)CC2)cc1	VDR inhibitor inconclusive (no result: PLK1 PBD inh, PI4K2A inh, GLS inhibitor)
Cc1ccc(-c2cn3c(=S)[nH]nc3s2)cc1	GCN5L2 inh 14µM
CC(C)C(O)(C(=O)OC[C@@H]1CC[N+]2([O-])CCCC12)C(C)O (some centres undefined)	none (no result: PLK1 PBD inh, GCN5L2 inh, PI4K2A inh, GLS inhibitor)
CCOP(=O)(/C=C(\Cl)c1ccccc1)C(O)c1ccc(F)cc1 (centres undefined)	PLK1 PBD inh 21µM, VDR inhibitor inconclusive
CN1CC[C@@]2(C)c3cc(O)ccc3N(C)[C@@H]12	PLK1 PBD inh 5.3µM, VDR inhibitor inconclusive, PI4K2A inh inconclusive, GLS inhibitor inconclusive (no result: GCN5L2 inh)
CC(=O)OC1CCC23C(=O)OC45CCC(C6=CC(=O)OC6)C4(C)CCC2C5CCC3(O)C1 (centres undefined)	none (no result: PLK1 PBD inh, PI4K2A inh, GLS inhibitor)
Cc1ccc2cc(C=C(C#N)C#N)c(Cl)nc2c1	PLK1 PBD inh 8.4µM, VDR inhibitor 35µM
CC(Oc1ccc(Cl)cc1Cl)C(=O)Nc1ccc(S(=O)(=O)Nc2cnc3ccccc3n2)cc1 (centres undefined)	PLK1 PBD inh 13µM
O=C(O)/C=C/CO	none (no result: PLK1 PBD inh, PI4K2A inh, GLS inhibitor)
Cc1cc(N2CCCC2)ccc1C=C(C#N)C#N	PLK1 PBD inh inconclusive, VDR inhibitor inconclusive
COc1ccc(-n2c(O)c(C(C)=NCC3CCCO3)c(=O)[nH]c2=O)cc1 (centres undefined)	none
Cc1nn(-c2ccccc2)c(Cl)c1C1C(C#N)=C(N)Oc2c1c(=O)oc1ccccc21 (centres undefined)	none
CCOC(=O)C1CCN(/C=C2/C(=O)NC(=O)N(Cc3ccco3)C2=O)CC1	PLK1 PBD inh inconclusive, GLS inhibitor 7.1µM
O=C1NC(=O)N(c2ccccc2F)C(=O)/C1=C/c1ccc(Oc2ccc([N+](=O)[O-])cn2)cc1	PLK1 PBD inh 6µM, VDR inhibitor 79µM, GLS inhibitor inconclusive
COc1ccc(-c2nc(NC(=O)Cn3c(=O)oc4ccccc43)sc2C)cc1	none
O=C1Nc2cc(Cl)c(Cl)cc2N2CCNC[C@H]12	VDR inhibitor 25µM (no result: PLK1 PBD inh, PI4K2A inh, GLS inhibitor)
C[n+]1c2cc(N)ccc2cc2ccc(N)cc21	PLK1 PBD inh 0.67µM, VDR inhibitor 25µM!, GCN5L2 inh inconclusive
NC(=O)CNC(=O)[C@H](Cc1ccccc1)NC(=O)[C@H](CCCN=C(N)N)NC(=O)[C@@H](N)Cc1ccc(O)cc1	none (no result: PLK1 PBD inh, PI4K2A inh, GLS inhibitor)
CN1C(=O)C(=Cc2ccc(OCCN(C)c3ccccn3)cc2)C(=O)N(C)C1=O	PLK1 PBD inh inconclusive
Cc1ccc(NC(=O)Cn2c(=O)oc3ccccc32)cc1C	PLK1 PBD inh 21µM, VDR inhibitor inconclusive
CN1CCC[C@H]1c1cccnc1	none
CCCCCCCCCC[n+]1cccc([C@@H]2CCCN2C)c1	GCN5L2 inh 8.9µM (no result: PLK1 PBD inh, PI4K2A inh, GLS inhibitor)
CC1(C)CC/C(=C/c2ccc(Cl)cc2)C1(O)Cn1cncn1 (centres undefined)	none (no result: PLK1 PBD inh, VDR inhibitor, GCN5L2 inh, GLS inhibitor)
O=C1c2ccccc2C(=O)N1SC1CCCCC1	PLK1 PBD inh 1.9µM, VDR inhibitor 20µM, GLS inhibitor inconclusive
